Assay results from PubChem BioAssay (NCI).
About 79,000 compounds went through this panel and 15% of them were active in at least one assay; those are over-represented in the sample as a whole. Unmarked numbers belong to inactive results. Calls of active or inactive are those of the source. No stated cut-off is given here; in the data, active means growth inhibition above about 70%; inactive means the rest.

Columns and labels:
[1] = NCI Yeast Anticancer Drug Screen. Data for the rad50 strain (AID 155);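 further: 0% = growth of vehicle-only cultures of the same strain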; details: S. cerevisiae rad50 strain growth inhibition, active compounds read high
In short: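 Compounds were tested on a yeast strain with an engineered DNA damage repair alteration; the reported value is growth inhibition normalised to vehicle treatment.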

[2] = NCI Yeast Anticancer Drug Screen. Data for the mec2-1 strain (AID 157); details: S. cerevisiae mec2-1 strain, active compounds read high
In short: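 Mutant yeast (mec2-1) grown with compound; growth inhibition relative to vehicle control reported.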

[3] = NCI Yeast Anticancer Drug Screen. Data for the sgs1 mgt1 strain (AID 161);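 further: 0% = growth of cultures given vehicle only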; details: S. cerevisiae sgs1 mgt1 strain, active compounds read high
In short: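 Yeast cells carrying a defined DNA-repair defect were exposed to test compounds. Growth inhibition was measured relative to vehicle-treated controls.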

[4] = NCI Yeast Anticancer Drug Screen. Data for the cln2 rad14 strain (AID 165);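 further: 0% = growth equal to vehicle treated cultures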; details: S. cerevisiae cln2 rad14 strain, active compounds read high
In short: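 Readout is yeast growth inhibition versus vehicle-treated controls, using a strain with cln2 and rad14 alterations exposed to compound.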

[5] = NCI Yeast Anticancer Drug Screen. Data for the bub3 strain (AID 167); details: S. cerevisiae bub3 mutant strain, active compounds read high
In short: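 Growth of a checkpoint-deficient yeast mutant is measured after compound exposure. Values represent inhibition relative to vehicle.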

[6] = NCI Yeast Anticancer Drug Screen. Data for the mlh1 rad18 strain (AID 175); details: S. cerevisiae mlh1 rad18 strain growth inhibition, active compounds read high
In short: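 Genetically defined yeast (DNA repair-deficient) exposed to compounds; growth inhibition determined relative to vehicle.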

[7] = at 5.0 µM (retest, dose inferred, filed as 0.5)
[8] = at 50.0 µM (retest, dose inferred, filed as 5.0)

Structure (SMILES) | growth inhibition [1, 7] | growth inhibition [1, 8] | growth inhibition ([1]; at 50.0 µM) | growth inhibition [2, 7] | growth inhibition [2, 8] | growth inhibition ([2]; at 50.0 µM) | growth inhibition [3, 7] | growth inhibition [3, 8] | growth inhibition ([3]; at 50.0 µM) | growth inhibition [4, 7] | growth inhibition [4, 8] | growth inhibition ([4]; at 50.0 µM) | growth inhibition [5, 7] | growth inhibition [5, 8] | growth inhibition ([5]; at 50.0 µM) | growth inhibition [6, 7] | growth inhibition [6, 8] | growth inhibition ([6]; at 50.0 µM)
CN(Cc1ccccc1)C(c1ccccc1)C(O)C(O)(c1ccccc1)c1ccccc1 (centres undefined) | -10% | 40% | 85.2% (active) | 10% | 78% (active) | 58.2% | -3% | 70% (active) | 87.3% (active) | -26% | 16% | 19.7% | -9% | 58% | 30.4% | 18% | 81% (active) | 72.5% (active)
C#C[C@]1(OC(C)=O)CC[C@H]2[C@@H]3CCC4=CC(=O)CC[C@@H]4[C@H]3CC[C@@]21C | 4% | 16% | 97.6% (active) | 7% | 15% | 88.3% (active) | 2% | 29% | 97.2% (active) | 9% | 22% | 89.7% (active) | 5% | 13% | 93.8% (active) | 3% | 19% | 96.8% (active)
C=CS(=O)(=O)c1ccc(C)cc1 | 0% | 49% | 84% (active) | 6% | 70% (active) | 78.7% (active) | 7% | 55% | 81.4% (active) | 5% | 31% | 37.2% | 4% | 61% | 75.8% (active) | 6% | 87% (active) | 88.5% (active)
CCCCCCN(CCCCCC)P(=O)(N1CC1C)N1CC1C (centres undefined) | -2% | 99% (active) | -11.6% | -5% | 99% (active) | 32.4% | -3% | 33% | 10.1% | 3% | 99% (active) | -7.75% | 7% | 99% (active) | 81.2% (active) | -2% | 99% (active) | 24.9%
O=C(NC(=O)C(F)(F)F)Nc1ccc(Cl)cc1 | 1% | 0% | -35.8% | -2% | -8% | -1.15% | 1% | 1% | 9.75% | 4% | 0% | 57.1% | -1% | -2% | 18.9% | -1% | -1% | 0.8%
N#CC1=CN(Cc2ccccc2)C(C#Cc2ccccc2)C=C1 (centres undefined) | 1% | -1% | 58.9% | -1% | 9% | 88.2% (active) | 2% | 8% | 82.2% (active) | -2% | -7% | 15.4% | -2% | 0% | 91% (active) | -2% | 4% | 83.2% (active)
C=C1C(=O)[C@]23C[C@H]1CC[C@H]2[C@@]12CO[C@@H](O)[C@@H]1C(C)(C)[C@@H](O)C[C@@H]2OC3=O | 8% | 6% | 2.3% | -19% | 79% (active) | -5.25% | 9% | 27% | 25.4% | -7% | 95% (active) | 67.2% | -5% | 95% (active) | -0.9% | -1% | 11% | 24.4%
O=C(Nc1cc(Cl)ccc1Oc1cc(Cl)c(Cl)cc1S(=O)(=O)O)Nc1cc(Cl)ccc1Oc1cc(Cl)c(Cl)cc1S(=O)(=O)O | -10% | 81% (active) | 85% (active) | -3% | 73% (active) | 87.4% (active) | -13% | 79% (active) | 84.1% (active) | 23% | 56% | 76% (active) | 14% | 78% (active) | 86% (active) | -4% | 91% (active) | 85.3% (active)
Clc1ccc(CN2COc3c(ccc4ccccc34)C2)cc1 | 10% | 78% (active) | 88.8% (active) | 3% | 43% | 59.8% | 13% | 97% (active) | 83.2% (active) | 0% | 85% (active) | 61.1% | -4% | 96% (active) | 89.9% (active) | 1% | 96% (active) | 59%
O=C(Nc1cccc2ccccc12)OCCCCCCl | -2% | 97% (active) | 97% (active) | -2% | 96% (active) | 97% (active) | 1% | 98% (active) | 97.1% (active) | -6% | 95% (active) | 95.5% (active) | -5% | 93% (active) | 97.2% (active) | -16% | 93% (active) | 97.4% (active)
N/C(=N\N=C\c1cc(I)cc(I)c1O)NO | 11% | 98% (active) | 95.5% (active) | 1% | 96% (active) | 95.3% (active) | 2% | 98% (active) | 97.6% (active) | 38% | 89% (active) | 93.7% (active) | -2% | 99% (active) | 96.7% (active) | 24% | 99% (active) | 97.9% (active)
CC1(c2ccc3ccccc3c2)C(C#N)(C#N)C1(C#N)C#N | 87% (active) | 92% (active) | 91.4% (active) | 94% (active) | 94% (active) | 92% (active) | 97% (active) | 96% (active) | 88% (active) | 62% | 93% (active) | 83.2% (active) | 96% (active) | 93% (active) | 91.2% (active) | 97% (active) | 93% (active) | 87.7% (active)
CC(c1ccccc1C(=O)O)c1cccc2ccccc12 (centres undefined) | 4% | 89% (active) | 87.3% (active) | -3% | 91% (active) | 92.3% (active) | 6% | 90% (active) | 83.3% (active) | 6% | 98% (active) | 97.5% (active) | -7% | 88% (active) | 91.5% (active) | -12% | 92% (active) | 92.8% (active)
